Screening results from PubChem BioAssay.
LASV entry inh – blocks Lassa virus binding to or entry into cells | Lassa virus pseudotype entry inhibition, cell reporter | Potency, µM (highest dose often 37.9 µM), usual class: inhibitors | actives 1.2% (n = 300,000) | AID 540256; calls by dose curve; tested in HEK293 cells; note: nearly all actives have a fitted effect of over 50% in size
HCV inhibitor – inhibitors of hepatitis C virus infection | Potency, µM (highest dose often 41.8 µM), actives largely listed as inhibitors | Huh7.5.1 HCVcc-Cre infection, luciferase reporter, 44 h | actives 3.4% (n = 340,000); active = well fitted inhibition curve with a large enough effect; inconclusive = small, poorly fitted or top-dose-only effect, or another doubt; inactive = no such curve, though single readings can be large or run the other way
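After 44 h co-culture of compound, cells and HCVcc-Cre (~0.5 moi), substrate is added for 15 min at room temperature and luciferase measured over 15 sec. Cells were seeded at 1,000/well and pre-cultured 4 h.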
HCMV inh – blocks human cytomegalovirus replication; HFF cells, HCMV-luciferase reporter, 72 h; hits give low values; activity change, negative = inhibition, % at 57.5 µM; actives 4.5% (n = 410,000); in the data active = activity change below about -60%; inconclusive = no clear call, values can overlap the other calls; inactive = above about -39%
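Luciferase read-out from HCMV-luciferase-infected HFFs (MOI 1 PFU/cell) 72 h post infection at 37C; compounds added after 16 h cell attachment; activity normalized between buffer-only basal and Salinomycin (10uM) inhibitor controls.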
FMDV inh – foot and mouth disease virus antiviral activity | actives 1.2% (n = 410,000) | Potency, µM (doses to about 57.9 µM), actives largely listed as inhibitors | FMDV antiviral cell-based qHTS; calls by dose curve; tested in HEK293T cells; note: read-out not given here; nearly all actives have a fitted effect of over 45% in size
Marburg entry inh – inhibitors of Marburg virus binding or cell entry; Marburg virus pseudotyped entry inhibition, cell reporter; actives 1.8% (n = 300,000); Potency, µM (top dose mostly 37.8 µM), hits mostly inhibitors; calls by dose curve; tested in HEK293 cells
Large screens that a line does not name were inactive. An excerpt weighted towards active compounds, which were near 7.9% of everything screened.

O=C(NC1CCc2ccccc21)c1cc(COc2cncc(Cl)c2)on1 (stereo unspecified)	LASV entry inh inconclusive, HCV inhibitor 13µM
COc1cccc(/C=N/NC(=O)CSc2nnc(C)n2-c2ccccc2)c1O	LASV entry inh inconclusive, Marburg entry inh inconclusive
COc1ccc(-c2cc(C(=O)O)c3ccccc3n2)c(OC)c1	none
CCOC(=O)c1c(NC(C)=O)sc2c(OCC(O)CN(CC)CC)c(Br)ccc12 (stereo unspecified)	LASV entry inh 2.51µM, HCV inhibitor 5.62µM, HCMV inh -101.2, Marburg entry inh 11.2µM
CC(=O)c1cc2c(cc1NC(=O)CCc1ccccc1)OCO2	HCV inhibitor inconclusive
O=C(Nc1ccccc1N1CCOCC1)C1(c2ccc(Cl)cc2)CCC1	HCMV inh -66, FMDV inh inconclusive, Marburg entry inh inconclusive
COc1cccc(CN(C)C(=O)c2cc(-c3ccc(F)cc3)nc3ccccc23)c1	LASV entry inh inconclusive, HCV inhibitor 32µM, Marburg entry inh inconclusive (no result: HCMV inh)
CCOc1cc(CNCc2ccccn2)cc(Cl)c1OCC	FMDV inh inconclusive
C(=C\c1ccccc1)/CN1CCN(C(CCc2ccccc2)c2nnnn2-c2ccc3c(c2)OCCO3)CC1 (stereo unspecified)	none (no result: LASV entry inh, HCV inhibitor, Marburg entry inh)
O=C(Nc1cc2c3c(c1)CC(=O)N3CCC2)c1ccc(F)cc1	none
COc1ccc(C2=NN(c3nc(-c4ccc(CNC(C)=O)cc4)cs3)C(c3ccco3)C2)cc1 (stereo unspecified)	HCMV inh inconclusive, Marburg entry inh inconclusive
NC(N)=N/N=C/c1cn(-c2ccccc2)nc1-c1cccs1	LASV entry inh inconclusive, HCV inhibitor inconclusive, HCMV inh -97.7, FMDV inh inconclusive, Marburg entry inh 23.1µM
Cc1ccc(C(=O)Nc2ccccc2)cc1S(=O)(=O)Nc1ccccc1	Marburg entry inh inconclusive (no result: HCV inhibitor)
COc1cc2c(cc1OC)C(c1ccccc1)N(C(=O)CCl)CC2 (stereo unspecified)	LASV entry inh inconclusive, HCMV inh -99, FMDV inh 7.1µM, Marburg entry inh inconclusive
Cc1ccc(SCCNC(=O)c2ccc(C)c(S(=O)(=O)Nc3ccccc3C)c2)cc1	LASV entry inh 10µM, HCV inhibitor inconclusive, Marburg entry inh 23µM (no result: FMDV inh)
O=C(N/N=C/c1ccc(N2CCOCC2)s1)c1ccc(O)cc1	none (no result: LASV entry inh, HCV inhibitor, Marburg entry inh)
CCCCN(C)CCCNC(=O)Cn1ncc2c3ccccc3n(Cc3cccc(Cl)c3)c2c1=O	Marburg entry inh inconclusive (no result: HCV inhibitor)
O=C(CCN1CCN(c2ccccc2F)CC1)Nc1cccc(F)c1	HCV inhibitor inconclusive (no result: LASV entry inh, Marburg entry inh)
COc1ccc2c(C)nc(Nc3nc(C)c(C)c(=O)[nH]3)nc2c1	LASV entry inh inconclusive, HCV inhibitor inconclusive, HCMV inh -102, Marburg entry inh inconclusive
O=C(Cn1nc(C(F)(F)F)cc1C1CC1)NCc1ccccc1F	HCMV inh -69
Cc1ccccc1OCCC(=O)N(CC(C)C)c1c(N)n(Cc2ccccc2)c(=O)[nH]c1=O	HCMV inh inconclusive (no result: LASV entry inh, Marburg entry inh)
O=C(CCC(=O)N1CCOc2ccccc21)Nc1cc(F)ccc1F	HCV inhibitor inconclusive (no result: LASV entry inh, Marburg entry inh)
Cc1ccc(C(=O)N/N=C/c2ccc([N+](=O)[O-])s2)cc1	LASV entry inh inconclusive, HCV inhibitor 2.82µM, FMDV inh 2.82µM, Marburg entry inh 11.2µM
Cc1nn(C(C)C)c(C)c1CN1CCCC(C(=O)c2cccc(OC(C)C)c2)C1 (stereo unspecified)	LASV entry inh inconclusive, HCV inhibitor inconclusive, FMDV inh inconclusive, Marburg entry inh 13µM
Cc1ccccc1OCc1nnc(SCC(=O)Nc2ccc3nc(SCC(=O)NC(C)(C)C)sc3c2)n1C	LASV entry inh inconclusive, HCV inhibitor inconclusive, FMDV inh 35.5µM, Marburg entry inh inconclusive
Cc1ccc2nc3c(cc(C(=O)NCc4ccccc4)c(=N)n3CCCn3ccnc3)c(=O)n2c1	none (no result: LASV entry inh, Marburg entry inh)
Cc1ncc(CN2CCCC(C(=O)c3ccc(C(C)(C)C)cc3)C2)s1 (stereo unspecified)	HCV inhibitor 11µM, HCMV inh inconclusive, FMDV inh inconclusive (no result: LASV entry inh, Marburg entry inh)
CCOC(=O)C1CCN(Cc2cnc(Oc3ccc(C(C)(C)C)cc3)s2)CC1	LASV entry inh 9.2µM
Cc1ccc(Cl)cc1N1CCN(C(=O)c2cc3c(-c4ccccc4F)nn(C)c3s2)CC1	none (no result: HCV inhibitor)
COc1ccc(-c2nn(-c3ccccc3)cc2/C=N/N=C(N)N)cc1OC	LASV entry inh inconclusive, HCV inhibitor inconclusive, HCMV inh inconclusive, FMDV inh inconclusive, Marburg entry inh 10µM
O=C(O)CCS(=O)(=O)c1nc(-c2cccs2)cc(C(F)(F)F)n1	none
COc1ccc2cc(-c3cc(C(=O)O)c4ccccc4n3)ccc2c1	LASV entry inh 0.35µM, HCMV inh -61, FMDV inh 10µM, Marburg entry inh 0.71µM
Cc1ccc(C(=O)NCc2ccco2)cc1S(=O)(=O)Nc1cccc(C)c1C	LASV entry inh inconclusive, HCV inhibitor inconclusive, Marburg entry inh 21µM
Cc1cncn1CCc1nc2c3ccccc3nc(SCC(=O)Nc3ccccc3F)n2n1	HCMV inh -67 (no result: HCV inhibitor, Marburg entry inh)
O=C(c1ccco1)N1CCN(S(=O)(=O)c2ccccc2[N+](=O)[O-])CC1	none
Cc1ccc(CSc2cn(CC(=O)N3CCCCCC3)c3ccccc23)cc1	LASV entry inh 8.91µM (no result: HCV inhibitor, Marburg entry inh)
Nc1c(N(Cc2ccco2)C(=O)c2ccc(Br)cc2)c(=O)[nH]c(=O)n1Cc1ccccc1	HCV inhibitor inconclusive (no result: LASV entry inh, Marburg entry inh)
COc1ccc(-c2noc(N3CCC(C(=O)Nc4ccc(F)cc4)CC3)n2)cc1	none (no result: LASV entry inh, Marburg entry inh)
NS(=O)(=O)c1ccc(CCNc2nn3c(-c4cccc(OC(F)(F)F)c4)cnc3s2)cc1	HCMV inh -97.5, FMDV inh 22.4µM (no result: LASV entry inh, HCV inhibitor, Marburg entry inh)
COc1ccc([C@@H]2[C@@H](C(=O)N3CCOCC3)CC(=O)N2C(=O)Nc2ccc(C)c(Cl)c2)cc1	none (no result: LASV entry inh, HCV inhibitor, FMDV inh, Marburg entry inh)
CC(C)Oc1cccc(C(=O)C2CCCN(Cc3cnn(C(C)C)c3)C2)c1 (stereo unspecified)	HCV inhibitor inconclusive
COc1nc(Nc2ccc(O)cc2)nc(OC(C(F)(F)F)C(F)(F)F)n1	LASV entry inh inconclusive, HCV inhibitor inconclusive, HCMV inh inconclusive, FMDV inh inconclusive
O=c1c2cnn(-c3ccccc3)c2nc(-c2cccs2)n1-c1cccc(Cl)c1	HCV inhibitor inconclusive, HCMV inh -76, FMDV inh inconclusive, Marburg entry inh inconclusive
Cc1cccc(CN2CCCC(C(=O)c3cccc(OC(C)C)c3)C2)n1 (stereo unspecified)	HCV inhibitor inconclusive, HCMV inh inconclusive (no result: LASV entry inh, Marburg entry inh)
COc1cc(NC(=O)c2cc(-c3cccnc3)nc3ccc(Br)cc23)cc(OC)c1	LASV entry inh 11µM, HCV inhibitor inconclusive, FMDV inh inconclusive, Marburg entry inh inconclusive
COc1cc(C(=O)NCC(=O)OC(C)C(=O)Nc2ncc(Cl)cc2Cl)cc(OC)c1OC (stereo unspecified)	none
COc1ccc2nc(-c3ccccc3)cc(C(=O)OCC(=O)N3CCCCC3)c2c1	HCV inhibitor inconclusive, HCMV inh -62 (no result: LASV entry inh, Marburg entry inh)
O=C(NCC1CCC2(CCN(Cc3c[nH]c4ccccc34)CC2)O1)C1CCOCC1 (stereo unspecified)	none (no result: LASV entry inh, HCV inhibitor, HCMV inh, Marburg entry inh)
O=C(CSC(=S)N1CCOCC1)c1cc2ccccc2oc1=O	none (no result: LASV entry inh, HCMV inh, Marburg entry inh)
O=C(Nc1cccnc1)c1cc(-c2cccnc2)nc2ccc(Br)cc12	Marburg entry inh inconclusive
COc1ccc(NC(=O)c2cc(-c3ccncc3)nc3ccc(Br)cc23)cc1OC	HCV inhibitor 13µM, HCMV inh -90, Marburg entry inh inconclusive
